Screening results (PubChem)
Shown are actives, neighbours in structure and some others; about 11% of the full set was active somewhere.
Autophagy mod – modulators of autophagy. calls only at 10 µM (by protocol). MEF GFP-LC3 puncta imaging; test concentration mostly 10 µM. hit rate 0.98% among 190,000;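 active = percentage of spot-positive cells more than 3 SD above its plate mean, without a fluorescence outlier flag or 80% toxicity; inconclusive = no clear call, values can overlap the other calls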
WT yeast gro inh – growth inhibition of WT yeast, mitochondrial fusion screen | mitochondrial fusion phenotypic screen, WT strain | inhibition, % at 10 µM | hit rate 2.1% among 190,000; in the data active = inhibition above about 58%; tested in S. cerevisiae
Insulin prom inh – TRM-6 insulin promoter activity inhibition; TRM-6 cells (human fetal islet line), insulin promoter-eGFP reporter, imaging; reporter expression induced with tamoxifen; inhibition, % at 2 µM; hit rate 0.9% among 130,000; AID 1273;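 active = inhibition above the mean plus 3 SD, with well images judged a real hit on visual review, cut at about 60% in these data, passing the limit was not always enough; inconclusive = inhibition over the cutoff but images rejected on review; inactive = inhibition not above the cutoff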
Ins promoter up – MIN6 insulin promoter up-regulation; MIN6 insulin promoter-GFP reporter, high-content imaging; active compounds read high; z-score at 5 µM; hit rate 0.3% among 190,000;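 active = z-score above 3 at 5 µM with at least 500 cells counted in the well; inconclusive = wells under 500 cells, flagged as cytotoxic or low count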
L major viab – reduces viability of Leishmania major promastigotes. resazurin fluorescence viability. inhibition, % at 10 µM. hit rate 9% among 200,000. AID 1063; in the data active = inhibition above about 50%;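 also: promastigotes grown with compound for 44 hours at 28 °C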
Hits are given with their value; n = inactive; u = inconclusive; x = no result given; + = active, no number.

SMILES	Autophagy mod	WT yeast gro inh	Insulin prom inh	Ins promoter up	L major viab
CNc1nc(SCc2ccc(C)cc2)nc2c1CCCC2	n	66.9	n	n	100.0
O=C(NNC(=S)Nc1ccc(Cl)cc1Cl)c1ccc(N2CCOCC2)c([N+](=O)[O-])c1	n	n	n	n	n
CC(C)c1ccc2oc(-c3cc(N)ccc3O)nc2c1	n	68.0	x	n	n
CCOC(=O)/C=C/C(=O)N1CCN(C(=O)/C=C/C(=O)OCC)CC1	x	x	x	n	x
Cc1ccc(-c2nnc(-c3ccc(NC(=O)Cc4cccs4)cc3)o2)cc1	+	n	x	n	n
NC(N)=N/N=C/c1cccc(Cl)c1Cl	n	n	x	n	100
COc1ccc(/C=N/NC(=O)c2cccnc2)cc1Cn1nc([N+](=O)[O-])c(Br)c1C	+	n	n	n	n
CCCCN1C2=NCCCN2c2ccccc21	n	n	n	n	n
Cc1ccccc1NC(=S)N(Cc1cccnc1)Cc1ccco1	n	n	n	x	97
Oc1ccccc1/C=N/Nc1cccc2cccnc12	+	n	n	n	n
c1ccc(C(c2nnnn2C2CCCC2)N2CCN(c3nc4ccccc4s3)CC2)cc1 (stereo not drawn)	n	n	n	n	95
Cc1ccc(C#CC[N+]2(CC#Cc3ccc(C)cc3)CCCCC2)cc1	n	n	n	u	100
Oc1ccccc1/C=N/Nc1ncc(Br)cn1	n	n	n	n	n
Cc1nn(-c2ccccc2)c2c1C1(C(=O)Nc3ccccc31)N1C(=N2)Sc2ccccc21 (stereo not drawn)	+	n	x	n	n
CS(=O)(=O)N(CC(=O)N1CCN(C(c2ccccc2)c2ccccc2)CC1)C1CCCCC1	n	n	n	x	92
CC(C)c1ccccc1NC(=O)COC(=O)c1ccc(Cl)c(S(=O)(=O)N2CCCCCC2)c1	n	n	n	n	60
O=[N+]([O-])c1cc(C(F)(F)F)ccc1NCCc1c[nH]c2ccc(O)cc12	n	79	n	n	n
S=C(c1ccc(N2CCCC2)cc1)N1CCCCC1	n	n	n	n	88
N#C/C(=C\c1c[nH]c2ccccc12)C(N)=O	x	x	x	n	x
CC(=O)c1ccc(-n2c(-c3cc(-c4ccsc4)n[nH]3)n[nH]c2=S)cc1	n	n	n	n	n
Cc1nc2c(n1C1CCCCC1)C(=O)c1ccccc1C2=O	n	n	n	n	n
Cn1ncc(N=Cc2c(O)ccc3ccccc23)c1C(=O)Nc1cccc(Cl)c1	+	n	x	n	n
CC1CCN(c2ccc(NC(=O)c3ccccc3[N+](=O)[O-])cc2)CC1	n	n	x	x	n
N#Cc1cccc(NCC(=O)Nc2ccc3c(c2)OCCO3)c1	n	n	n	n	n
O=C(CCc1ccc(S(=O)(=O)N2CCOCC2)cc1)Nc1nc(COc2ccccc2)cs1	n	n	n	n	96
SMILES	Autophagy mod	WT yeast gro inh	Insulin prom inh	Ins promoter up	L major viab
CCN(CC#CCC(O)(c1ccccc1)c1ccccc1)C(C)C	n	n	x	n	87.0
Cc1ccc(C(=O)c2cc([N+](=O)[O-])ccc2N2CCN(C)CC2)cc1	n	n	n	n	n
CCCOC(=O)c1ccc(NC(=O)CSC2=Nc3ccccc3C3CC=NN23)cc1 (stereo not drawn)	n	n	n	x	98
c1ccc(C(c2nnnn2C2CCCC2)N2CCCCCC2)nc1 (stereo not drawn)	n	n	x	n	n
O=C(CCSc1ccccc1)Nc1nnc(-c2cccs2)o1	n	n	x	n	n
CCCCn1c(/N=C/c2c[nH]c3ccccc23)nc2ccccc21	n	n	n	n	n
Cc1csc(NC(=O)C2CCN(S(=O)(=O)c3ccccc3F)CC2)n1	n	n	n	n	n
Cc1nn(-c2ccccc2)c(Cl)c1/C=N/NS(=O)(=O)c1ccc(Br)cc1	n	58.2	69.2	n	n
COc1ccc(OCC#CCNC(C)(C)C)cc1	n	n	n	n	92
Cc1ccc(-c2nnn(CC(=O)N3CCCCC3)n2)o1	n	n	n	n	n
CCOc1ccc(NC(=O)Nc2cccnc2)cc1	n	n	x	n	n
CCn1c(SCC(=O)Nc2nc(-c3ccc(C)cc3)cs2)nnc1-c1ccccc1	n	n	n	n	n
O=C(CSCc1ccccc1Cl)N1CCN(c2ccccn2)CC1	n	n	n	n	60.2
CCOC(=O)C1C(=O)CC(C)(O)C(C(=O)OCC)C1/C=C/c1ccccc1 (stereo not drawn)	n	n	n	n	n
COc1cccc(C2C(C(=O)Nc3nc4ccccc4s3)=C(C)NC3=C2C(=O)CC(C)(C)C3)c1OC (stereo not drawn)	n	n	x	n	58
O=C(NCc1cccnc1)c1sc2cc(Cl)ccc2c1Cl	n	n	n	n	81.5
C=CCN(Cc1nc(-c2ccc(OC)c(OC)c2)oc1C)C1CCS(=O)(=O)C1 (stereo not drawn)	n	n	n	n	53.6
CCN(CC)S(=O)(=O)c1cc(NC(=O)C(C)N2CCN(Cc3ccc4c(c3)OCO4)CC2)ccc1C (stereo not drawn)	n	n	n	n	88.3
COC(=O)c1cc([N+](=O)[O-])ccc1N1CCN(Cc2ccccc2)CC1	n	n	n	n	n
Cc1ccc(C(=O)OC2OC(=O)C(Cl)=C2N2CCOCC2)cc1 (stereo not drawn)	n	n	x	x	n
O=[N+]([O-])CC(=Nc1ccc(F)cc1)N/N=C\c1oc(O)c2ccccc12	x	x	x	n	x
O=C(CCN1CCc2ccccc2CC1)c1ccc2c(c1)OCCO2	n	n	n	n	89
Cc1ccc(C(C)C)c(OCC(=O)N/N=C/c2cccn2C)c1	x	x	x	n	x
CCn1c(SCC(=O)Nc2nccs2)nnc1-c1ccc(C)cc1	n	n	n	n	n
CCn1c(NC(=O)c2ccccc2F)c(-c2cccs2)c(=O)c2ccccc21	x	x	x	n	x
SMILES	Autophagy mod	WT yeast gro inh	Insulin prom inh	Ins promoter up	L major viab
C/C(=N/NC(=O)CN1CCN(Cc2ccccc2Cl)CC1)c1cccs1	x	x	x	n	x
O=C1C(c2ccnc3ccccc23)=C(O)c2ccccc21	+	n	n	n	n
Nn1c(SCC(=O)NCCCc2ccccc2)nnc1-c1cccnc1	x	x	x	n	x
COc1ccc(/C=N/NC(=O)CNC(=O)c2ccc(S(=O)(=O)N3CCOCC3)cc2)c(OC)c1	n	n	x	n	n
CC1CCN(S(=O)(=O)c2ccc(NC(=O)N3c4ccccc4Sc4ccccc43)cc2)CC1	n	n	x	n	61
CC(C)C(=O)Nc1nc2c(c(=O)[nH]1)CCCC2	n	n	n	n	n
CCc1ccc(NC(=S)N(CCCN2CCOCC2)Cc2ccccn2)cc1	n	n	n	n	68
CN1CCN(C2=Cc3cc(Cl)ccc3Sc3cc(F)ccc32)CC1	n	95.4	n	x	100.3
COc1ccc(/C=N/NC(=O)c2cccc([N+](=O)[O-])c2)cc1OC(=O)c1ccccc1	n	n	n	n	n
OC1(c2ccc3c(c2)OCO3)CCN(Cc2ccc(F)cc2)CC1	x	x	x	n	x
Cc1ccc(C(=O)NCC(=O)O)o1	n	n	x	n	n
COc1ccc(-c2cc(=Nc3ccc(C)cc3)c3ccccc3o2)cc1	n	n	n	n	63
CCOc1ccc(OCC)c(NC(=O)Nc2ccc3c(c2)N(C)C(=O)CS3)c1	x	n	x	n	67
